# Results: the antibiotic and cytotoxicity screens of Wong et al. (2023)
# Screen size: about 39,000 compounds; about 3,300 (8.5%) were called active. For the sample, actives were picked, then their nearest neighbours and some compounds at random.
# System: HepG2
# Experiment: cytotoxicity call (relative viability < 0.9)
# Conditions: 10 µM
row,SMILES,cytotoxicity call
1,COc1ccc(S(=O)(=O)Nc2ccc3c(c2)C(=O)N([C@@H](C)CO)C[C@H](C)[C@@H](CN(C)S(=O)(=O)c2ccc(Cl)cc2)OCCCC[C@@H](C)O3)cc1,inactive
2,COc1cccc(NC(=O)N(C)C[C@@H]2Oc3cc(C#CC4(O)CCCC4)ccc3S(=O)(=O)N([C@H](C)CO)C[C@H]2C)c1,inactive
3,C[C@@H](CN1CCCCC1)C(=O)NN,inactive
4,COc1ccc(NC(=O)N(C)C[C@@H]2OCCCC[C@@H](C)Oc3ccc(NC(=O)CCC(F)(F)F)cc3C(=O)N([C@H](C)CO)C[C@@H]2C)cc1,inactive
5,C[C@@H]1CN([C@@H](C)CO)C(=O)Cc2cc(NC(=O)c3ccncc3)ccc2O[C@@H]1CN(C)Cc1ccc(-c2ccccc2)cc1,inactive
6,C[C@H]1CN([C@@H](C)CO)C(=O)c2cc(NC(=O)CCCCCC(=O)Nc3ccccc3N)ccc2O[C@@H]1CN(C)CC1CCCCC1,inactive
7,C[C@H]1CN([C@@H](C)CO)C(=O)c2cc(NC(=O)NC3CCCCC3)ccc2O[C@H]1CN(C)C(=O)Nc1ccc(C(F)(F)F)cc1,inactive
8,COc1ccc(S(=O)(=O)N(C)C[C@H]2Oc3ccc(NC(=O)NC(C)C)cc3C(=O)N([C@@H](C)CO)C[C@@H]2C)cc1,inactive
9,COc1ccccc1CN(C)C[C@@H]1OCc2ccccc2-c2c(n(C)c3ccccc23)C(=O)N([C@H](C)CO)C[C@H]1C,inactive
10,C[C@H](CO)N1C[C@H](C)[C@H](CN(C)Cc2ccc(Cl)c(Cl)c2)Oc2ccc(NC(=O)Nc3cccc4ccccc34)cc2C1=O,active
11,C[C@H]1CN([C@@H](C)CO)C(=O)c2cccc(NC(=O)Nc3cccc4ccccc34)c2O[C@@H]1CN(C)C(=O)Nc1ccccc1,inactive
12,C[C@H](CO)N1C[C@H](C)[C@H](CN(C)Cc2ccncc2)Oc2ccc(NC(=O)c3ccncc3)cc2C1=O,inactive
13,N#CC1(N[C@@H](Cc2ccccc2)c2ccccc2)CCCCCC1,inactive
14,C[C@@H]1CN([C@H](C)CO)C(=O)c2cc(NC(=O)Nc3ccc(F)cc3)ccc2O[C@@H](C)CCCCO[C@@H]1CN(C)Cc1ccc(C(=O)O)cc1,inactive
15,C[C@@H]1CCCCO[C@@H](CN(C)Cc2ccc3c(c2)OCO3)[C@@H](C)CN([C@@H](C)CO)C(=O)c2cc(NC(=O)Nc3ccc4c(c3)OCO4)ccc2O1,active
16,COc1ccc(NC(=O)Nc2ccc3c(c2)C(=O)N([C@@H](C)CO)C[C@@H](C)[C@@H](CN(C)C(=O)Nc2cccc4ccccc24)OCCCC[C@H](C)O3)cc1,inactive
17,Cc1noc(C)c1NC(=O)N(C)C[C@H]1Oc2ccc(NC(=O)Nc3ccc(C(F)(F)F)cc3)cc2CC(=O)N([C@@H](C)CO)C[C@@H]1C,inactive
18,Cc1ccc(S(=O)(=O)N(C)C[C@@H]2OCCCC[C@@H](C)Oc3ccc(NC(=O)Nc4ccccc4)cc3C(=O)N([C@@H](C)CO)C[C@@H]2C)cc1,inactive
19,C=CCC[C@H](Cc1ccc(F)cc1)C(=O)OC[C@@H](Cc1c[nH]c2ccccc12)NC(=O)[C@@H](CC=C)CC(=O)N(CCO)Cc1ccccc1,active
20,CCn1cc(-c2ccnc3[nH]c(-c4cccc(CN(C)C)c4)cc23)c(-c2ccc(NC(=O)N(C)C)cc2)n1,active
21,C[C@@H]1CCCCO[C@H](CN(C)C(=O)NC2CCCCC2)[C@H](C)CN([C@@H](C)CO)C(=O)c2cc(NC(=O)Nc3ccc(C(F)(F)F)cc3)ccc2O1,inactive
22,C[C@@H]1CN([C@H](C)CO)C(=O)Cc2cc(NC(=O)Cc3cn(C)c4ccccc34)ccc2O[C@H]1CN(C)Cc1ccc(Oc2ccccc2)cc1,inactive
23,Cn1cnc(S(=O)(=O)N2C[C@H](O)COC[C@H]3O[C@H](CC(=O)NC4Cc5ccccc5C4)CC[C@@H]32)c1,inactive
